Source: PubChem
Rows were chosen to be rich in hits. Some 9.6% of all compounds tested hit in one or more screens of this group.
Autophagy HCS: alters autophagy in cells; MEF GFP-LC3 puncta imaging; test concentration mostly 10 µM; AID 463193; calls only at 10 µM (by protocol); 0.98% of 190,000 active;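 active means percentage of spot-positive cells more than 3 SD above its plate mean, without a fluorescence outlier flag or 80% toxicity; inconclusive means no clear call, values can overlap the other calls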;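 further: spot-positive cell cutoff set from DMSO-treated cells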
INS promoter inh: TRM-6 insulin promoter activity inhibition. 0.9% of 130,000 active. inhibition, % at 2 µM. TRM-6 cells (human fetal islet line), insulin promoter-eGFP reporter, imaging; reporter expression induced with tamoxifen;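 active means inhibition above the mean plus 3 SD, with well images judged a real hit on visual review, cut at about 60% in these data, passing the limit was not always enough; inconclusive means inhibition over the cutoff but images rejected on review; inactive means inhibition not above the cutoff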
bCat KO growth: beta-catenin-lacking colon tumor cell growth suppression; HCT116 beta-catenin knockout viability, CellTiter-Glo, 60 h; stronger effect = lower value; viability, % at 10 µM; 1.5% of 140,000 active; AID 818;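 active means viability at or under a set limit, the compound median less 4 SD, cut at about 6% in these data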;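 further: 0% = Hyamine 1622 control at 20 µM and 100% = untreated cell control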
Lmaj promast: inhibitors of Leishmania major promastigote growth; Leishmania major promastigotes, resazurin fluorescence viability; inhibition, % at 10 µM; 9% of 200,000 active; AID 1063; in the data active means inhibition above about 50%;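 further: promastigotes grown with compound for 44 hours at 28 °C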
Ins promoter up: MIN6 insulin promoter up-regulation; z-score at 5 µM; MIN6 insulin promoter-GFP reporter, high-content imaging; stronger effect = higher value; 0.3% of 190,000 active; AID 1625;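 active means z-score above 3 at 5 µM with at least 500 cells counted in the well; inconclusive means wells under 500 cells, flagged as cytotoxic or low count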
PTEN del growth: PTEN-deleted cell growth suppression; HCT116 PTEN-null viability, CellTiter-Glo, 60 h; stronger effect = lower value; viability, % at 10 µM; 1.2% of 140,000 active;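 active means viability at or below a set limit, 4 SD under the median of all tested compounds, cut at about 3.7% in these data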;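 further: PTEN knockout HCT116 line with beta catenin targeted HCT116 as companion control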
The depositor's hits bear a star; i = inactive; u = inconclusive; x = no result given; + = active, no number.

SMILES | Autophagy HCS | INS promoter inh | bCat KO growth | Lmaj promast | Ins promoter up | PTEN del growth
Cc1cc(C)cc(Oc2nc3ccccn3c(=O)c2/C=C(\C#N)C(=O)NC2CCS(=O)(=O)C2)c1 (centres undefined) | x | x | x | x | -1.4 | x
OCCC1CN(Cc2nc(-c3ccccc3)cs2)CCN1C1CCCC1 (centres undefined) | i | x | x | 84* | -0.24 | x
Cc1cccc(C)c1NC(=O)N1CCN(C2CCCCC2)CC1 | i | 6 | 96 | -4 | x | 97
Cc1cc(C)nc(/N=C(\N)Nc2ccc(C(C)C)cc2)n1 | x | x | x | x | -0.6 | x
O=C(/C=C/c1ccccc1)Nc1scc(-c2ccccc2)c1C(=O)O | + | x | x | -3 | 0.93 | x
CN(C)S(=O)(=O)c1cccc(NC(=O)COC(=O)c2ccc(Br)o2)c1 | i | 11 | 93 | -4 | 1.1 | 88
COc1ccccc1NC(=O)Cn1c(O)c(N=NC(=O)c2ccccc2O)c2ccccc21 | i | x | x | 11 | -0.11 | x
O=C(Nc1cccnc1N1CCOCC1)c1ccco1 | i | -33 | 94 | -9 | -0.03 | 99
CCOC(=O)c1c(NC(=O)CN2CCCCC2)sc2c1CCCC2O (centres undefined) | i | x | 70 | 14 | -0.24 | 76
COCc1cc(=O)n2[nH]c(-c3ccccc3)cc2n1 | i | 10 | 100 | 2 | 0.13 | 88
O=C(Nc1ccccc1-c1ccccc1)C1CCC1 | i | x | x | -4 | 0.35 | x
COc1ccc(NC(=O)C2CCCN(S(=O)(=O)c3c(C)[nH]c(=O)[nH]c3=O)C2)cc1 (centres undefined) | i | -14 | 92 | -6 | 0.6 | 94
CC(=O)c1ccc2c(c1)OCCOCCOCCOCCOCCO2 | x | x | x | x | -0.2 | x
O=C(NCc1ccco1)[C@@H]1CSC2c3ccccc3C(=O)N21 (some centres undefined) | i | 31 | 92 | -7 | 0.87 | 91
O=C(C1=C[C@H](c2ccc3c(c2)OCO3)C[C@H](OCCCCO)O1)N1CCN(Cc2ccc3c(c2)OCO3)CC1 | i | x | x | 51* | 0.79 | x
CC(C)C(=O)N1CCN(c2cc(N3CCN(C)CC3)c(F)cc2[N+](=O)[O-])CC1 | i | -7 | x | 96* | x | x
CCOc1ccc(CN(C)CC(=O)Nc2ccc3c(c2)CCC3)cc1OC | i | -25 | x | 0 | -0.89 | x
Cc1noc(C)c1COC(=O)C(c1ccccc1)c1ccccc1 | i | -92 | x | -8 | 1.7 | x
CS(=O)(=O)N(CC(=O)NCc1ccco1)c1ccccc1Cl | i | 7 | 97 | -3 | 0.96 | 103
CCOC(=O)c1c(C)oc2c(F)c(F)c(F)c(F)c2c1=O | i | x | 9 | -3 | u | 7
CCC(=O)Nc1ccc(/C(C)=N\NC(=O)c2ccc(C)s2)cc1 | i | -36 | 94 | 96* | x | 96
CC1=C(C(=O)Nc2ccccc2)C(c2ccc(Cl)cc2)n2c(s/c(=C/c3cccc(OCC(=O)O)c3)c2=O)=N1 (centres undefined) | i | x | x | 5 | 0.51 | x
CN(C)c1ccc(-c2nc3ccccn3c2/N=C/c2ccc(Br)cc2)cc1 | i | 16 | 47 | 99* | 0.61 | 54
Cc1cc(C)c(C)c(C(=O)CSc2nnc(-c3ccc4[nH]c(C)c(C)c4c3)o2)c1C | + | -7 | 23 | 42 | -0.93 | 18
O=C(Nc1ccccc1-c1nc2ccccc2[nH]1)c1sc2ccccc2c1Cl | i | -36 | 4.0* | 46 | -0.02 | 1.9*
SMILES | Autophagy HCS | INS promoter inh | bCat KO growth | Lmaj promast | Ins promoter up | PTEN del growth
CCn1c(=O)cc(N2CCN(C(=O)c3ccco3)CC2)[nH]c1=O | x | x | x | x | 1.3 | x
CCCCNCCCOc1cc(Cl)ccc1Cl | i | -43 | 86 | 98* | 0.5 | 88
COc1ccc2o/c(=N\O)c(C(=O)Nc3ccc(C)cc3)cc2c1 | i | 43 | x | 50* | x | x
Cc1ccccc1Nc1nnc(SCC(=O)NC(=O)Nc2ccc3c(c2)OCCO3)s1 | i | -11 | 34 | 60* | -0.14 | 20
N#Cc1c(-c2ccccc2)cc(-c2ccccc2)nc1SCc1nnc(-c2ccccc2)o1 | i | -25 | 86 | 60* | x | 80
O=C1C2C3C=CC(C4CC34)C2C(=O)N1/N=C/c1ccc([N+](=O)[O-])o1 (centres undefined) | i | -23 | x | 99* | -0.07 | x
